{"source": "PubChem BioAssay AID485284", "about": "(NMMLSC, 2010)", "note": "Results with a measured potency or affinity are listed apart."}
{"assay": "inhibitors of CD8+ T cell–vesicle binding, dose response, mouse 2C CD8+ T cells, flow cytometry (AID 485284);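 note: drosophila derived vesicles carrying Ld MHC with QL9 peptide plus B7-1 and ICAM-1; vesicle binding seen as anti-B7-1 PE fluorescence on CD8 gated cells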", "settings": "2C mouse CD8+ T cell-exosome binding; at 45 µM (top of the series)", "units": {"binding remaining, % of control": "%"}}
{"smiles": "COc1ccc(NC(=O)[C@H](C)NC(=O)C2CCN(S(=O)(=O)c3ccc(C)cc3)CC2)cc1", "binding remaining, % of control": 108}
{"smiles": "Cc1cc(N2CCN(C)CC2)nc2ccc(NC(=S)N3CCC4(CC3)OCCO4)cc12", "binding remaining, % of control": 147}
{"smiles": "Cc1cc(C)n(C(=O)c2sc3cc(F)ccc3c2Cl)n1", "binding remaining, % of control": 160}
{"smiles": "O=C(c1ccco1)N1CCN(C(c2ccccc2Cl)c2nnnn2Cc2ccco2)CC1", "note": "(stereo not drawn)", "binding remaining, % of control": 17.4}
{"smiles": "COc1ccc(NC(=O)CC2C(=O)N(Cc3ccccc3)C(=S)N2CCN2CCOCC2)cc1", "note": "(stereo not drawn)", "binding remaining, % of control": 106}
{"smiles": "CCCCCCCCn1c2c(c(=N)c3c1CCC3)CCCC2", "binding remaining, % of control": 36.6}
{"smiles": "Cc1ccc(S(=O)(=O)c2c(N)n(NC(=O)c3ccccc3C)c3nc4ccccc4nc23)cc1", "binding remaining, % of control": 100}
{"smiles": "C/C(=N\\NC(=O)c1ccco1)c1cc2ccccc2o1", "binding remaining, % of control": 160}
{"smiles": "CCOc1ccc(Cl)cc1/C=N/NC(=O)c1ccccc1", "binding remaining, % of control": 35.5}
{"smiles": "CCCCn1c(N)c(N(CCOC)C(=O)C2CC(=O)N(c3ccc(CC)cc3)C2)c(=O)[nH]c1=O", "note": "(stereo not drawn)", "binding remaining, % of control": 17.2}
{"smiles": "CCC1(c2ccccc2)NC(=O)N(CC(=O)Nc2cc(Cl)ccc2N2CCN(C)CC2)C1=O", "note": "(stereo not drawn)", "binding remaining, % of control": 124}
{"smiles": "COc1ccccc1CNC(=O)c1ccc(N(C)S(=O)(=O)c2ccc(C)cc2)cc1", "binding remaining, % of control": 156}
{"smiles": "CCOC(=O)c1ccc(NC(=O)CN2C(=O)NC3(CCCCCCC3)C2=O)cc1", "binding remaining, % of control": 44.2}
{"smiles": "CC(C)(C)OC(=O)NCc1ccc(CNC(=O)c2nc[nH]c2C(=O)NCc2ccccc2)cc1", "binding remaining, % of control": 109}
{"smiles": "CCSc1nnc(NC(=O)c2ccc(F)c(S(=O)(=O)N3CCOCC3)c2)s1", "binding remaining, % of control": 127}
{"smiles": "CCCNC(=O)c1nc2ncc(Br)cn2n1", "binding remaining, % of control": 153}
{"smiles": "COc1ccc([N+](=O)[O-])cc1NC(=O)c1ccc(N(Cc2ccccc2C)S(C)(=O)=O)cc1", "binding remaining, % of control": 99.1}
{"smiles": "CCOC(=O)c1cnc(=O)[nH]c1C", "binding remaining, % of control": 189}
{"smiles": "Cc1ccccc1CS(=O)(=O)CCC(=O)N1CCN(c2ccc(N3CCOCC3)nn2)CC1", "binding remaining, % of control": 40.8}
{"smiles": "O=C(NC1CCCCCC1)C1CCN(S(=O)(=O)c2ccccc2)CC1", "binding remaining, % of control": 137}
{"smiles": "Cc1ccccc1C(=O)NCC(=O)N1CCN(C/C=C/c2ccccc2)CC1", "binding remaining, % of control": 42.6}
{"smiles": "COc1ccc(CN2C(=O)C(C)Nc3ncnc(N4CCN(c5ccccn5)CC4)c32)cc1", "note": "(stereo not drawn)", "binding remaining, % of control": 22}
{"smiles": "CCOc1ccc(-c2csc(NNC3=NCCCCC3)n2)cc1", "binding remaining, % of control": 156}
{"smiles": "O=C(Oc1ccc(C(=S)N2CCOCC2)cc1)c1ccc(F)cc1", "binding remaining, % of control": 63.3}
{"smiles": "CN(CC(=O)Nc1cccc(F)c1)C(=O)c1ccc(S(=O)(=O)N2CCCC2)cc1", "binding remaining, % of control": 21.6}
{"smiles": "Cn1c(=O)c2cc(S(=O)(=O)NCCC(=O)NC3CCCCCC3)ccc2n(C)c1=O", "binding remaining, % of control": 83.7}
{"smiles": "CCOC(=O)CSc1nc(COc2ccccc2)nc2ccccc12", "binding remaining, % of control": 99.6}
{"smiles": "CN1CCN(C(=O)c2cc3ccccc3cc2O)CC1", "binding remaining, % of control": 178}
{"smiles": "CC1CCC(NC(=O)CN2C(=O)NC3(CCCCCC3)C2=O)CC1", "note": "(stereo not drawn)", "binding remaining, % of control": 101}
{"smiles": "Cc1cccc(Nc2nc(-c3ccccn3)cs2)n1", "binding remaining, % of control": 69.7}
{"smiles": "COc1cc(OC)c2cc(C(=O)N[C@H](C(=O)N3CCC[C@H]3C(=O)O)C(C)C)n(C)c2c1", "binding remaining, % of control": 99.6}
{"smiles": "COc1ccc(NS(=O)(=O)c2cc(NC(=O)C3CC3)ccc2N2CCCCC2)cc1", "binding remaining, % of control": 49.3}
{"smiles": "CS(=O)(=O)NCc1ccccc1Br", "binding remaining, % of control": 95.9}
